Assay outcomes as filed in PubChem BioAssay.
The full list was thinned out, with hits kept by preference.
Pf apPOL block: Pf-apPOL DNA polymerase inhibition; Recombinant Pf-apPOL, molecular beacon fluorescence, 1.5 h; inhibition, % at 10 µM; 0.25% of 210,000 active
mHTT-CaM PPI inh: mHTT-calmodulin interaction abrogation. P42858. AlphaScreen His-mHTT/GST-CaM binding, luminescence. inhibition, % at 15 µM. 3.6% of 190,000 active. AID 1671202;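 further: 0% = both proteins with DMSO and 100% = one protein alone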
Target sequence (P42858 whole entry, looked up, stated change not applied): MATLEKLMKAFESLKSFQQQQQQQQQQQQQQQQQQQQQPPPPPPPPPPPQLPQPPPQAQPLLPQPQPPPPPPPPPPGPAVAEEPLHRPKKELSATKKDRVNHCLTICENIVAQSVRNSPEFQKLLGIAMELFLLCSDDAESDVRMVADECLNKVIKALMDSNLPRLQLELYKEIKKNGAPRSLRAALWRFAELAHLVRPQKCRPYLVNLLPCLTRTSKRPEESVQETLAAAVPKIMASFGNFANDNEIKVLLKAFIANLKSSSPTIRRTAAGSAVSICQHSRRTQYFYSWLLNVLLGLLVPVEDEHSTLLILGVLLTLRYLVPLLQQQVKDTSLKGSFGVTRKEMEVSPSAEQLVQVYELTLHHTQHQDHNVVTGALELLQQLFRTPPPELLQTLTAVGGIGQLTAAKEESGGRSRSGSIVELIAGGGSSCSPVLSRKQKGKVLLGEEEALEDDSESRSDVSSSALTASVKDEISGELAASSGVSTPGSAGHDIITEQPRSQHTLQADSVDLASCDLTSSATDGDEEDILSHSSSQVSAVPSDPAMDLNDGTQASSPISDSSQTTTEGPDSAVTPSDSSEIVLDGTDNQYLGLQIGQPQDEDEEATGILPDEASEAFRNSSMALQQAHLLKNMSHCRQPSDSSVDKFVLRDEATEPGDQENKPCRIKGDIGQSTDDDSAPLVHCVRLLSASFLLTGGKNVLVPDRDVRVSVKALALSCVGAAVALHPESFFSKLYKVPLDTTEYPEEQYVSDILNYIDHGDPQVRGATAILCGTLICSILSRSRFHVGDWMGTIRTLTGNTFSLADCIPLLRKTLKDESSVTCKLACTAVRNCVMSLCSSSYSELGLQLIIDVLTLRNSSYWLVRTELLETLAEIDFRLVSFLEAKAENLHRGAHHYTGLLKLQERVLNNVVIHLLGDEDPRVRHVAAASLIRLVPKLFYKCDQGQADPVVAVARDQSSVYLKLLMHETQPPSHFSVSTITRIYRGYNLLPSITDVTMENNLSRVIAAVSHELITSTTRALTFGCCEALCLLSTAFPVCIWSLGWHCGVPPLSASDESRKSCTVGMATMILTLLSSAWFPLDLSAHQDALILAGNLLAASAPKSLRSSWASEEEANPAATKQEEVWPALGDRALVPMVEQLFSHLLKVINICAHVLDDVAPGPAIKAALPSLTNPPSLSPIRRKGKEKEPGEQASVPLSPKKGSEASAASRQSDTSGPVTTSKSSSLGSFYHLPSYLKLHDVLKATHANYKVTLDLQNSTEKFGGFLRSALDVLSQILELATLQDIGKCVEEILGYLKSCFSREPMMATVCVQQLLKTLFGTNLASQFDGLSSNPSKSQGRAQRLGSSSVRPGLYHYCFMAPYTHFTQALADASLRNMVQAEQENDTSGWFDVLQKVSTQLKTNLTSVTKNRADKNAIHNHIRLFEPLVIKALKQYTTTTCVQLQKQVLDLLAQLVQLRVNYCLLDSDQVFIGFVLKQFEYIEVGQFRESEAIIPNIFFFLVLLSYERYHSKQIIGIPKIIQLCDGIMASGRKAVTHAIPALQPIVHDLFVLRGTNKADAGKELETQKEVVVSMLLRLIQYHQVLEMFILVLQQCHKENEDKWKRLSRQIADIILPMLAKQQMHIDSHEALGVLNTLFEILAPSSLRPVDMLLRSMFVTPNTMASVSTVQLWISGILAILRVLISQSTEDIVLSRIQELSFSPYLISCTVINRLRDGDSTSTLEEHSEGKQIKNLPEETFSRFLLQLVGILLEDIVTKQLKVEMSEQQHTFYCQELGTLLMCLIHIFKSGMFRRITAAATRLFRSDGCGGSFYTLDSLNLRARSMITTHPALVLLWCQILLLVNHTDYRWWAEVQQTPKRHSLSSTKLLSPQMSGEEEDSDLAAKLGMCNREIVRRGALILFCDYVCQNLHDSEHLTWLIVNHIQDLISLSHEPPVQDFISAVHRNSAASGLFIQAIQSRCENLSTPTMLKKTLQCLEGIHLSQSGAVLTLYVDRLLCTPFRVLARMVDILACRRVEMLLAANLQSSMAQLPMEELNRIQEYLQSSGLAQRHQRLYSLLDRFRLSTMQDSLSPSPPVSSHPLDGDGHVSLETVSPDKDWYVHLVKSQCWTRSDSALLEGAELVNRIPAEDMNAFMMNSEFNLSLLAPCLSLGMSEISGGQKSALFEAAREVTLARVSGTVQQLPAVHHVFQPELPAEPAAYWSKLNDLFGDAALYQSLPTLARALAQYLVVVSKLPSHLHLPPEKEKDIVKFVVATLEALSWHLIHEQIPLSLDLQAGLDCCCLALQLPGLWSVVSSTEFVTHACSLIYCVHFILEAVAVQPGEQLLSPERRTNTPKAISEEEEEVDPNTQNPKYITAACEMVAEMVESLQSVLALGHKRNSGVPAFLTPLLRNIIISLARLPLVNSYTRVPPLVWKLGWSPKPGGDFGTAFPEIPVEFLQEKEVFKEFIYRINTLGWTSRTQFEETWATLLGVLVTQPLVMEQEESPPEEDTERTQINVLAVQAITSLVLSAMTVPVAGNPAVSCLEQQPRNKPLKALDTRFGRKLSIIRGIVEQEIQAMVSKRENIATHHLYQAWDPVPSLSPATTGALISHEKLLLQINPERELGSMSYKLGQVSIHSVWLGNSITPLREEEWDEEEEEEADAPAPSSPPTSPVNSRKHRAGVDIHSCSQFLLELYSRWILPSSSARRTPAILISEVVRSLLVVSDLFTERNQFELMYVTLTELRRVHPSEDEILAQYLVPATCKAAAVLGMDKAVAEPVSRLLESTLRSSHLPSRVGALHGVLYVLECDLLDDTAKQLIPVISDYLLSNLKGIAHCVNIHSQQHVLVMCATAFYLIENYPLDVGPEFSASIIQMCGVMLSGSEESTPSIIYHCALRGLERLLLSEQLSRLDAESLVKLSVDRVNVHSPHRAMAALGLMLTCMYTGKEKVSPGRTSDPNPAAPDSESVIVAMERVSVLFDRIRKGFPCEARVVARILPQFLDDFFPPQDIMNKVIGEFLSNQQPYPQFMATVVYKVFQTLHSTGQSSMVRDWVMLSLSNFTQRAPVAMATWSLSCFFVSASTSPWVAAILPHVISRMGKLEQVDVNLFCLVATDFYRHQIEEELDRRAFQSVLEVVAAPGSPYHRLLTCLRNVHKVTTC
Numbers without * were called inactive; i = inactive; . = not tested or not shown; ! = a repeat was not active. No stated cut-off is given here; in the data, active means inhibition above about 50%; inactive means the rest.

SMILES | Pf apPOL block | mHTT-CaM PPI inh
Cc1cc(C)cc(OCC(=O)Nc2ccccc2N2CCOCC2)c1 | 0.8 | -4.7
COc1ccc(CC(=O)NCCc2ccc(S(N)(=O)=O)cc2)cc1OC | -15.2 | -4.2
CCC(=O)N1CCN(S(=O)(=O)c2ccc(C)cc2)C1c1ccc(N(C)C)cc1 (centres undefined) | -9.0 | 18.0
O=C(Nc1ccc(NC(=O)c2ccc(Cl)cc2Cl)cc1)c1ccco1 | -3.4 | -2.4
COC(=O)c1ccc(C=C2Oc3cc(OC)ccc3C2=O)cc1 | -3.9 | 4.6
Cc1ccc2[nH]cc(CCNC(=O)CC3CCN(C(=O)C4CCCCC4)CC3)c2c1 | -7.2 | 86.4*
O=C(c1ccncc1)N1CCC(Oc2cc(N3CCOCC3)ncn2)C1 (centres undefined) | -2.1 | 1.2
O=C(Cc1ccccc1)Nc1ccc(OC(F)F)cc1 | -4.1 | -4.0
CCOC(=O)Oc1ccc2c(=O)c(-c3ccc(OC)cc3)c(C)oc2c1 | 0.7 | 6.0
COc1ccc(Cl)cc1N(CC(=O)Nc1cccc([N+](=O)[O-])c1)S(C)(=O)=O | -2.8 | 2.8
C=CCn1c(-c2cccc([N+](=O)[O-])c2)cnc1SCC(=O)N1CCCC1 | 1.4 | 0.4
N#Cc1c(SCC(=O)Nc2nncs2)sc2c(O)cc(=O)[nH]c12 | . | 53.5*
O=[N+]([O-])c1cc(Br)c2nsnc2c1N1CCCCC1 | -8.4 | 77.0*!
Cn1cc(/C=C/c2nc3ccccc3c(=O)[nH]2)c2ccccc21 | 6.7 | 0.5
Cc1cccc(Cl)c1C=NNc1ccc(-c2csnn2)cc1 | -3.0 | .
O=C(O)c1cc(N2C(=O)C3C4C=CC(C5CC45)C3C2=O)ccc1Cl (centres undefined) | 63.3* | 4.0
CCOC(=O)c1sc(NC(=O)CC2Nc3ccccc3NC2=O)cc1C (centres undefined) | -3.9 | -5.0
CC(=O)Nc1ccc(-c2noc(C3CCN(C(=O)c4ccc(C#N)cc4)CC3)n2)cc1 | -4.0 | -7.5
O=C1C=C(c2ccccc2)CC(c2cccc([N+](=O)[O-])c2)C1n1nnc2ccccc21 (centres undefined) | -3.2 | 38.0
O=C(NCCC(CN1CCOCC1)([N+](=O)[O-])[N+](=O)[O-])c1ccccc1 | -1.9 | -1.0
N#CCc1nn(-c2ccccc2)c(N)c1C#N | 0.1 | 3.7
O=C1Nc2ccccc2SC1c1ccccc1 (centres undefined) | -3.2 | .
O=C(NCCNc1cc(Cl)ccc1[N+](=O)[O-])c1cc(F)c(F)cc1Cl | -5.6 | 5.0
Fc1ccccc1Nc1ncc2c(n1)CCN(Cc1ccc3c(c1)OCCO3)C2 | -3.6 | 18.7
CCN1CCN(C(=O)c2ccc(-c3cncnc3)nc2)CC1 | -1.3 | -4.0
SMILES | Pf apPOL block | mHTT-CaM PPI inh
Cc1cc(C)n(-c2nc3c(c(=O)[nH]c(=O)n3C)n2CC(O)COc2ccccc2Cl)n1 (centres undefined) | 13.6 | 100.0*
COc1ccc(CC(=O)Nc2ccc(N3CCCC3=O)c(OC)c2)cc1OC | 4.9 | -4.4
O=C(Nc1c2c(nn1-c1ccc(F)cc1)CSC2)c1cccs1 | -9.8 | 51.0*
Cc1cccc(C)c1N=Cc1[nH]c2ccc(Br)c(Cl)c2c1O | -100.4 | 12.0
CC1=C(C(=O)Nc2ccc(F)c(F)c2)C(c2ccccc2F)NC(=O)N1 (centres undefined) | -3.1 | -0.6
O=Cc1cc(Cc2ccccc2)cc([N+](=O)[O-])c1O | -1.4 | 100.3*
COc1ccc(OC)c(NC(=O)c2c(NCc3cccnc3)sc3c2CCC3)c1 | -14.2 | 81.0*
O=C(CSc1cccc2cccnc12)N1CCCCC1 | -2.4 | 88.0*
Cc1ccccc1-c1cc2c(c3c1ccn3C)C1CCC2C1 (centres undefined) | -6.1 | 20.0
CC1=NN(c2ccccc2)C(=O)/C1=C/c1ccc(N(C)C)c(Br)c1 | 3.0 | 65.0*
CN1C(=O)/C(=N\OC(=O)c2ccccc2Br)c2ccccc21 | 1.5 | i
COc1ccc(C=C2Oc3c(ccc(OCC(N)=O)c3C)C2=O)cc1OC | -5.5 | -0.1
CC(C)CNC(=O)C1CN(C(=O)c2ccc(Cl)cc2)CC1c1cccc(F)c1 (centres undefined) | 10.3 | 10.4
CC(C)n1c(CC2CCN(S(=O)(=O)c3cccc4cccnc34)C2)nc2cccnc21 (centres undefined) | 2.2 | 5.8
Cc1cc(I)ccc1S(=O)(=O)NCc1ccccc1 | -7.5 | -21.6
CCc1ccc(NC(=O)C23CCC(C)(C(=O)C2=O)C3(C)C)cc1 (centres undefined) | -6.6 | 2.7
CC1(C)Nc2ccc(C(c3ccccc3)(c3ccccc3)c3ccccc3)cc2-c2c1ssc2=S | . | 3.6
c1ccc2oc(SCc3nc4c5c6c(sc5ncn4n3)CCCC6)nc2c1 | -4.7 | -8.0
CCCCC(=O)Nc1c2c(nn1-c1ccc(Cl)cc1)CSC2 | 0.3 | -1.0
CCOc1ccccc1CNC(=O)CCSCc1ccccc1Cl | -4.0 | -28.0
O=C1C(Br)=CC(=NS(=O)(=O)c2ccccc2)C=C1Br | -1.5 | 100.0*
CC(=O)N(C1=C(N2CCOCC2)C(=O)c2ccccc2C1=O)c1ccccc1 | -0.2 | 19.8
O=C(Nc1ccc2ncnc(N3CCCCC3)c2c1)c1ccccc1F | 2.0 | 54.7*
CCOc1ccc(S(=O)(=O)Nc2ccc(I)cc2)cc1 | -16.1 | -16.9
COCCn1cc2c3c(cccc31)CN(C(=O)c1ccc(C)c(F)c1)CC2 | -2.0 | 53.1*
SMILES | Pf apPOL block | mHTT-CaM PPI inh
O=C(Nc1ccc(N2CCCN(C(=O)C3CC3)CC2)cc1)c1cc(-c2cccs2)[nH]n1 | -2.1 | 39.3
O=C(O)c1ccc(NC(=O)c2cccc(S(=O)(=O)Nc3ccc(Cl)cc3)c2)cc1 | -1.9 | 2.1
O=C(CC1Nc2cccc3cccc(c23)NC1=O)Nc1cccc(C(F)(F)F)c1 (centres undefined) | 0.6 | 50.7*
CC(C)Cc1ccc(-c2csc(Nc3ccc4c(c3)OCO4)n2)cc1 | -2.1 | 66.9*
CC(=O)COc1ccc2c(c1)OC(=CC=Cc1ccccc1)C2=O | 7.1 | 87.7*
O=C1S/C(=C\c2ccc(F)cc2)C(=O)N1CNc1ccccc1 | -1.8 | 57.0*
Oc1ccc(Cl)cc1/C=C/c1ccc2cccc(O)c2n1 | 7.8 | 100.3*
CCN(CC)CCNC(=O)C(C)C1CCN(S(=O)(=O)c2ccc(Cl)s2)CC1 (centres undefined) | 1.2 | -5.7
COc1ccc(C(=O)C(C)OC(=O)CCc2c[nH]c3ccccc23)cc1 (centres undefined) | -7.1 | 90.4*
CNC(=O)c1cc(Nc2nnc(-c3ccc(OC)cc3)c3ccccc23)ccc1OC | -29.7 | 50.0
CN(C)C(=O)c1cc2c(s1)CCC(C(=O)NCc1cc(F)ccc1F)C2 (centres undefined) | -1.4 | -1.4
CCOc1ccc(N(CC(=O)Nc2ccccc2OCC)S(C)(=O)=O)cc1 | -1.6 | 14.9
O=C(Nc1cccc(Cl)c1)N1CCn2cccc2C1Cc1ccccc1 (centres undefined) | 0.7 | 91.7*
COc1ccc(-n2c(C)nc3ccc(NS(C)(=O)=O)cc3c2=O)cc1 | -2.6 | 18.4
COc1cc(CNc2ccc3[nH]ncc3c2)c([N+](=O)[O-])cc1OC | 6.9 | 58.1*
O=C(CSc1nc2[nH]ncc2c(=O)n1-c1ccccc1)Nc1ccc(C(F)(F)F)cc1 | -4.7 | 37.0
Cc1oc(C2CCN(C(=O)C3CCCCC3)CC2)nc1C(=O)N(C)C | 0.6 | 1.6
O=C(CSc1nnc(-c2ccco2)c(-c2ccco2)n1)N1CCc2ccccc2C1 | 0.6 | 93.0*
O=C(c1cc2cn(C3CC3)cc2s1)N1CCN(Cc2ccc3c(c2)OCO3)CC1 | -3.2 | 62.7*
O=C(NCc1cccnc1)c1c[nH]c2ccc(S(=O)(=O)N3CCOCC3)cc2c1=O | 9.4 | -2.0
Cc1ccccc1N1C(=O)NC(=O)/C(=C\c2cn(CC(=O)Nc3ccccc3)c3ccccc23)C1=O | 0.4 | 64.0*
Cc1cc(=O)n(Cc2ccccc2F)c2cc(OCC(=O)N3CCOCC3)ccc12 | -5.7 | 0.2
